# Compound activity (PubChem)
# The list is not random: actives were taken first. Their share in the collection is about 11%.
# Pf growth 48h: Primary qHTS for delayed death inhibitors of the malarial parasite plastid, 48 hour incubation. Potency, µM (titrated, usually from 28.7 µM), hits mostly inhibitors. P. falciparum luciferase growth in erythrocytes, 48 h. 310,000 tested, 5.9% active
#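 Compounds are pin-transferred into medium, infected erythrocytes (2% hematocrit, 0.1% parasitemia final) are added, and plates sit one parasite generation at 37 C in 5% CO2. Detection reagent is then added and luminescence measured.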
# Pf growth 96h: Primary qHTS for delayed death inhibitors of the malarial parasite plastid, 96 hour incubation; AID 504834, 2011; P. falciparum luciferase reporter growth, 96 h; 320,000 tested, 6.9% active; Potency, µM (highest dose often 28.7 µM), actives largely listed as inhibitors
#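 Erythrocytes infected with luciferase-expressing P. falciparum were dispensed at 2% hematocrit and 0.05% parasitemia (final), then incubated with compounds 96 hours at 37 C in 5% CO2. Luminescence after detection reagent addition reported growth.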
# Sm TGR block: qHTS Assay for the Inhibitors of Schistosoma Mansoni Peroxiredoxins; Schistosoma mansoni thioredoxin glutathione reductase (TGR), Q962Y6; purified TGR, DTNB reduction, TNB absorbance 405 nm; Potency, µM (titrated, usually from 114 µM), usual class: inhibitors; 360,000 tested, 3% active; also: nearly all actives have a fitted effect of over 60% in size
#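 Kinetic colorimetric format: TGR-catalysed, NADPH-driven DTNB reduction monitored via TNB absorbance. Enzyme dispensed at 20 nM; compound exposure 15 min at room temperature before reaction start.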
# AMA1 RON2 block: qHTS for Inhibitors of AMA1-RON; Towards Development of Antimalarial Drug Lead: Primary Screen; Potency, µM (highest dose often 58.2 µM), usual class: inhibitors; AlphaScreen AMA1-biotinylated RON2 peptide binding; Plasmodium falciparum AMA1 (3D7) - RON2 peptide interaction; 360,000 tested, 0.2% active; also: nearly all actives have a fitted effect of over 45% in size
#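 AMA1 (3D7) with his tag at 25 nM final met compounds first, then biotinylated RON2 peptide at 25 nM; detection used donor plus acceptor beads, 10 µg/mL apiece, read by AlphaScreen after 30 min at room temperature.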
# NS1 inh: qHTS Assay for Inhibitors of Influenza NS1 Protein Function | Potency, µM (doses to about 46.1 µM) | 270,000 tested, 0.4% active; calls by dose curve; also: actives are rising curves; nearly all actives have a fitted effect of over 50% in size
#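 In this qHTS, NS1 from influenza A is expressed in budding yeast, where it slows growth. Cells are switched from glucose to 2% galactose medium (pH 6.0, -URA), treated with compound, and growth recovery is read at OD600.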
# Numbers stand for hits; 0 = inactive; ? = inconclusive; - = no result shown; ! = a repeat was not active; [ ] = dose if it differs, or a comment. Unless noted, calls follow the shape of the dose curve; as a rule, active = well fitted curve in the direction sought with a large enough effect; inconclusive = small, poorly fitted or top-dose-only effect, or another doubt; inactive = no such curve, though single readings can be large; an effect the other way counts as inactive or inconclusive.
SMILES,Pf growth 48h,Pf growth 96h,Sm TGR block,AMA1 RON2 block,NS1 inh
CC(=O)N1CCC(=NNc2ccc(S(=O)(=O)N3CCOCC3)cc2[N+](=O)[O-])CC1,0,?,?,0,0
CCc1ccccc1Nc1nc(N)nc(COC(=O)CCS(=O)(=O)c2ccccc2)n1,0,0,0,0,-
CCN1CCCC1CNC(=O)c1cc2c(C)nc3ccccc3c2o1 (centres undefined),9.3µM,?,0,0,0
Cc1cccc(N2CCN(C(=O)CNC(=O)c3cccc([N+](=O)[O-])c3)CC2)c1C,0,?,0,0,0
C[C@]12C(=O)N(c3ccc(Cl)cc3)C(=O)N1[C@@H]1c3ccccc3OC[C@@H]1[C@H]2c1ccccc1,-,-,-,0,-
Nc1ccc(C(=O)O)c(O)c1,0,?,3.5µM!,0,0
O=C(/C=C/c1ccc(O)c(O)c1)O[C@H](Cc1ccc(O)c(O)c1)C(=O)O,0,0,3.2µM,-,5.6µM
CSCC[C@@H](C(=O)NCc1cccs1)N1Cc2ccccc2C1=O,-,8.28µM,0,0,0
O=C(Nc1ccncc1)Nc1ccc(F)cc1F,9.3µM,0,0,0,0
COc1ccc(NC(=O)COc2coc(CN3CCc4ccccc4C3)cc2=O)cc1,0,13.1µM,0,0,-
O=C(O)CSc1cccc[n+]1[O-],0,0,0,0,0
CC(C)OC(=O)c1cc2c(=O)[nH]c(C(Cl)(Cl)Cl)nc2o1,?,0,28.2µM,0,-
COC(=O)c1ccccc1Nc1ccnc(Cl)n1,-,-,-,0,-
COc1cc(C(CC(=O)N2CCCC2)c2c(OC)cc(OC)c3c(-c4ccccc4)cc(=O)oc23)cc(OC)c1OC (centres undefined),5.2µM,3.7µM,0,0,0
CN1/C(=C\C(=O)c2cccs2)C(C)(C)c2ccccc21,9.28µM,0,0,0,0
CCOC(=O)c1sc2nc(OCc3cccnc3)cc(C)c2c1N,-,-,-,0,-
Cc1ccc(-c2nc(CN(C)C3CCOCC3)c(C)o2)s1,0,?,0,0,0
CCOC(=O)C1(C#N)C(=O)CSC1=Nc1ccccc1Cl (centres undefined),-,-,-,0,-
O=C(Nc1cccc2ccccc12)c1nn(C23CC4CC(CC(C4)C2)C3)cc1[N+](=O)[O-],?,0.93µM,0,0,0
CC(C)(C)OC(=O)N1CCC(c2c(C(=O)O)cnn2-c2ccccc2)CC1,0,?,0,0,0
CC(=O)c1cccc(NC(=O)c2ccc3nc(C(C)C)oc3c2)c1,-,-,0,-,-
O=C(Nc1ccc(CN2CCOCC2)cc1)c1ccc(-c2ccc(Cl)cc2Cl)o1,2.1µM,0,50µM,0,0
O=C1CC2(CCN(C(=O)c3ccccc3[N+](=O)[O-])CC2)Oc2ccccc21,0,0,0,0,-
Cc1ccc(C)c(NC(=O)c2cnc(N3CCCC3)nc2C)c1,-,-,0,-,-
CCN(C(=O)CSc1nc2ccccc2n1CC(=O)Nc1ccc(F)cc1F)c1ccccc1,-,-,0,-,-
SMILES,Pf growth 48h,Pf growth 96h,Sm TGR block,AMA1 RON2 block,NS1 inh
CCCN(Cc1ccc(N(CC)CC)cc1)CC1CC1,11.7µM,1.47µM,0,0,0
C=C(NC(=O)C(=C)NC(=O)c1csc(C2=N[C@@H]3c4csc(n4)[C@@H]4NC(=O)c5csc(n5)[C@@H]([C@](C)(O)[C@H](C)O)NC(=O)[C@@H]5CSC(=N5)/C(=C/C)NC(=O)[C@@H]([C@H](C)O)NC(=O)c5csc(n5)[C@]3(CC2)NC(=O)[C@@H](C)NC(=O)C(=C)NC(=O)[C@@H](C)NC(=O)[C@@H]([C@@H](C)CC)N[C@H]2C=Cc3c([C@H](C)O)cc(nc3[C@@H]2O)C(=O)O[C@H]4C)n1)C(N)=O,5.73µM,4.05µM,-,-,-
O=C(NCCCn1ccnc1)c1cc2nc(-c3ccc(Br)cc3)cc(C(F)(F)F)n2n1,?,4.1µM,0,0,0
CN(C)S(=O)(=O)c1ccccc1N=C=S,0,0,16µM,0,0
CC(C)CC(=O)NC(=S)Nc1nc(-c2cccc3ccccc23)cs1,0,13.1µM,0,0,0
Cn1c2ccccc2c2n[nH]c(=O)nc21,0,?,0,0,-
Cc1cccc(-n2c(C)n[nH]c2=S)c1,0,0,0,0,0
Cc1cc(C)nc(N/C(=N\S(=O)(=O)Cc2ccccc2)Nc2ccc(F)c(Cl)c2)n1,0,9.3µM,0,0,0
O=C(CCCCCC(=O)N(CCO)CCO)N(CCO)CCO,13µM,-,0,0,0
CCc1ccccc1NC(=O)C1CCN(C2=NS(=O)(=O)C(c3ccc(C)c(C)c3)=C2C)CC1,-,-,0,-,-
NS(=O)(=O)c1ccc(NC(=S)NCCc2ccccc2)cc1,0,0,-,0,0
O=C1N(Cc2cccnc2)C[C@@H]2C[C@@H](c3cccc(C(F)(F)F)c3)N3CCC[C@@]123,?,10µM,0,0,0
CN1c2ccc(Cl)cc2-c2nc(SCC(=O)NCc3ccccc3)ncc2S1(=O)=O,-,-,0,-,-
CC(=O)c1ccc(NC(=O)/C(=C\c2ccccc2)NC(=O)c2ccco2)cc1,0,0,?,0,-
CCOc1ccc(S(=O)(=O)Nc2ccc(C(=O)NCC3(N4CCCCC4)CCCCC3)cc2)cc1,3.3µM,1.2µM,0,0,-
CCN1C(=O)[C@H]2[C@H]3CN=C(SC)N3[C@@](CC)(C(=O)OC)[C@H]2C1=O,-,-,-,0,-
Cc1ccc(NCCC(=O)c2cccs2)cc1Cl,0,0,4µM,0,0
COC(=O)[C@H](CC(C)C)NC(=O)N1CCC(C)CC1,0,0,0,0,0
O=S(=O)(c1ccc(NC(=S)N2CCCCC2)cc1)N1CCCCC1,-,-,-,0,-
COc1ccc(/C=C2\C(=O)ON=C2c2cccc([N+](=O)[O-])c2)cc1,0,0,11µM,-,-
Cc1cccc(CN2CCC(N3CC(C)OC(C)C3)CC2)c1 (centres undefined),0,12µM,0,0,0
COc1ccccc1-c1nc2c(c(SCc3ccc(F)cc3Cl)n1)Cc1c(CO)cnc(C)c1O2,-,-,0,-,-
COc1ccccc1NS(=O)(=O)c1cccc(C(=O)NCC(c2ccco2)N2CCCC2)c1 (centres undefined),12µM,15µM,0,0,-
Cc1c(NS(=O)(=O)c2ccccc2F)c(=O)n(-c2ccccc2)n1C,0,0,0,0,0
COc1ccc(N2CCN(CCCn3c(=S)[nH]c4ccccc4c3=O)CC2)cc1,?,?,0,0,0
CCCC(c1nnnn1CC1CCCO1)N1CCN(c2nc3ccccc3s2)CC1 (centres undefined),12µM,0,0,0,0[9.22 µM]
O=C1NNC(c2ccccc2)=N/C1=C\c1ccccc1Cl,?,?,0,0,0
CCOc1ccc(NS(=O)(=O)c2ccc3c(c2)N(C(C)=O)CCS3)cc1,?,0,0,0,0
Cc1ccc(-c2cc(C(=O)Nc3ccc(S(=O)(=O)N4CC(C)OC(C)C4)cc3)[nH]n2)c(O)c1 (centres undefined),0.26µM,0.66µM,0,0,0
